Compounds with a hit are over-represented: about 4.6% of the library has one in this group of screens.
AHR activator: AHR activators, primary screen, cell-based, luminescence, luciferase reporter, human | AHR-responsive luciferase reporter cells | activation, % at 5 µM | Aryl hydrocarbon receptor (Homo sapiens), P35869 | 320,000 compounds, 2.5% hits; in the data active means activation above about 47%;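 further: 0% = vehicle wells and 100% = reference agonist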
Target sequence (P35869 whole entry, looked up): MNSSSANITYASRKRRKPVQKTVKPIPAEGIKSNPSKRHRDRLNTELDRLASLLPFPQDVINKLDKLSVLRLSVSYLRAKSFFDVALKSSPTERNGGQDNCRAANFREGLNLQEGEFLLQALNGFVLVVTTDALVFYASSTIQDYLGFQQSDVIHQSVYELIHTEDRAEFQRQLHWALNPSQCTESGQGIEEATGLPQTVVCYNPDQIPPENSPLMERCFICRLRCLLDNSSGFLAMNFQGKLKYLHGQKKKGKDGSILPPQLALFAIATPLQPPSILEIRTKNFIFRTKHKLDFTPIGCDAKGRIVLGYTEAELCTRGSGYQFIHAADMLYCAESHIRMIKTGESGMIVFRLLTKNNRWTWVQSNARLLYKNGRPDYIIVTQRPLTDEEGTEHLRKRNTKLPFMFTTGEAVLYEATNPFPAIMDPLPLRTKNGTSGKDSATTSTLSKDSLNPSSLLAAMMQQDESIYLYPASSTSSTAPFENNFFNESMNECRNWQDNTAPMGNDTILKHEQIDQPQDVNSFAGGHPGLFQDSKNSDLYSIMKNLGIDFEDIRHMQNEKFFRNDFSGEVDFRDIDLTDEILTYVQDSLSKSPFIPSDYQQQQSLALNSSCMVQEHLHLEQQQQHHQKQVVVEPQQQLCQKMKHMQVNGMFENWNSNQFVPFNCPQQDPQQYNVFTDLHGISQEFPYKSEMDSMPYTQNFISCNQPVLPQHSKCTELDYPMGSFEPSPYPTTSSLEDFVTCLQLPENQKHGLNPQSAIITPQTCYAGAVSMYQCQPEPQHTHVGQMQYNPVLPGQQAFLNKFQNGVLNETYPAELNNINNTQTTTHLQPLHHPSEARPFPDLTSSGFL
HSF1 inhib: HSF1 inhibitors in luciferase reporter cells, primary screen, cell-based, NIH3T3, luminescence; NIH3T3-HGL HSE-luciferase, MG132-induced, luminescence 8 h; active compounds read low; 300,000 compounds, 0.77% hits; activity change, negative = inhibition, % at 7.5 µM (by protocol);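 active means more than half of replicate wells show activity change below -50%, luminescence cut by over half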;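 further: luciferase reports HSF-1 transcriptional activity via heat shock element; 0% = median of DMSO wells and -100% = zero luminescence signal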
GAA850 FXN act: FXN promoter activators, primary screen, cell-based, luciferase luminescence, HEK293 lucGAA850. activation, % at 6 µM. 360,000 compounds, 0.56% hits. AID 540364, 2011. HEK293 lucGAA850 FXN promoter luciferase reporter, 24 h; percent of 10 µM SAHA response;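 active means activation above the average of all compounds screened plus 3 SD, cutoff fixed separately per campaign, cut at about 7.5% in these data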;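 further: 0% = DMSO wells and 100% = 10 µM SAHA wells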
HSF1 activator: HSF-1 activators, primary screen, NIH3T3-HGL cells, MG132 stress, luminescence, single point; activation, % at 9 µM; 300,000 compounds, 1.7% hits; NIH3T3-HGL HSF-1 luciferase reporter, 8 h; 100% = twice DMSO control signal;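 active means mean replicate activation of at least 50% with a set share of replicates each reaching 50%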;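 further: 0% = median of the neutral control wells and 100% = twice that signal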
* marks the source's active call; other numbers are inactive results; ? = inconclusive; / = no result shown.

SMILES	AHR activator	HSF1 inhib	GAA850 FXN act	HSF1 activator
O=C(NCCc1ccccc1)c1ccc2nc(-c3ccco3)c(-c3ccco3)nc2c1	-1	7	-2	1
O=C(N/N=C/c1cn(-c2ccccc2)nc1-c1cc2ccccc2o1)c1ccncc1	68*	15	1	43
CCc1ccc(S(=O)(=O)Nc2cc(SCC(=O)O)c(O)c3ccccc23)cc1	53*	10	-1	9
CS(=O)(=O)c1ccc(C(=O)OCC(=O)NC(=O)C2COc3ccccc3O2)cc1[N+](=O)[O-] (configuration not stated)	1	/	1	/
COC(=O)c1cccc(Cn2cc([N+](=O)[O-])cn2)c1	4	3	/	22
O=S(=O)(Nc1nc2ccccc2s1)c1cnc(Cl)c(Br)c1	18	3	2	-8
O=C(Nc1nnc(Cc2ccccc2)s1)c1ccccc1	54*	14	3	30
COc1ccc2c3n(nc2c1)CCN=C3c1cc(Cl)c(N)c(Cl)c1	61*	/	4	/
O=C(CCN1C(=O)S/C(=C\C=C\c2ccccc2)C1=O)Nc1ccc(O)cc1	-2	69	-1	100*
Cc1ccc2nc(-c3ccccn3)oc2c1	61*	16	4	31
Cc1ccc(-n2c(Cl)c(Cl)nc(Cl)c2=O)cc1	0	/	-15	/
N#C/C(=N\Nc1ccc(Br)cc1)C(=N)N1CCOCC1	56*	16	3	34
COC(=O)C1=C(C)N(CCCC(=O)O)C(=O)NC1c1ccc(-c2ccccc2)cc1 (configuration not stated)	3	-1	1	-5
Cn1nc(C(=O)Nc2ccc(Cl)cc2)cc1C(=O)Nc1ccc(Cl)cc1	72*	-2	-1	2
Cc1nnc(SCC(=O)c2ccc(Br)cc2)s1	3	49	3	67*
CCn1nc(C(=O)OCC(=O)Nc2nc(-c3ccc(OC)cc3)cs2)c2ccccc2c1=O	3	40	3	77*
CC(=O)N1CCOc2ccc(S(=O)(=O)Nc3cccc(C)c3)cc21	4	-4	-2	-1
O=C(Cn1cc(C(=O)c2ccco2)c2ccccc21)NC1CCCCC1	2	-87*	1	-90
Cc1ccc(-c2csc(NC(=O)c3ccc(S(=O)(=O)N4CCc5ccccc54)cc3)n2)cc1	29	-56*	-1	-66
COc1ccc(C(=O)NCCS(=O)(=O)NCCc2ccccc2)cc1	10	22	3	41
CCCCC(=O)Nc1nc2c(OC)ccc(OC)c2s1	64*	7	-1	-3
CCC(=O)Nc1nnc(-c2cccs2)s1	74*	9	2	0
COc1ccc(OC)c(/C=N/NC(=O)CCc2n[nH]c(=O)[nH]c2=O)c1	60*	0	3	1
CC(=O)c1c(C)[nH]c(C(=O)Nc2cccc3ccccc23)c1C	110*	6	2	43
Cc1ccc(-n2nc(C)c3cc(C(=O)O)sc32)cc1	2	-69*	2	-76
SMILES	AHR activator	HSF1 inhib	GAA850 FXN act	HSF1 activator
COc1ccc(C2C=C(C)Nc3nc4ccccc4n32)cc1 (configuration not stated)	6	34	6	?
CC(C)NC(=O)N(C)C[C@H]1Oc2c(NS(=O)(=O)c3cccs3)cccc2C(=O)N([C@H](C)CO)C[C@@H]1C	-3	/	1	/
Cc1ccc(C(=O)NN2C(=O)/C(=C/c3cn(C)c4ccccc34)SC2=S)cc1	20	/	1	/
Cc1ccc(C(=O)N/C(=C\c2ccc(-c3ccccc3[N+](=O)[O-])o2)C(=O)NCCN(C)C)cc1	52*	26	0	49
CCN1C(=O)S/C(=C/c2ccc(Oc3ccc([N+](=O)[O-])cn3)c(OC)c2)C1=O	-3	5	-2	11
CC(C)Oc1ccc(S(=O)(=O)N2CCOCC2)cc1NC(=O)CC1OC(=O)c2ccccc21 (configuration not stated)	-3	3	-1	-2
COc1ccc(OCCNC(=O)C2(C)CCN2Cc2ccc(SC)cc2)cc1 (configuration not stated)	/	/	2	/
O=C(Nc1ccccc1F)c1cc(-c2ccco2)nc2ccccc12	60*	2	2	-1
Brc1ccc(/C=N/Nc2ccc3ccccc3n2)cc1	69*	13	7.8*	-8
Cc1c(-n2c(O)c(C3=c4ccccc4=NC3=O)sc2=O)c(=O)n(-c2ccccc2)n1C	10	3	3	30
Cc1cc(N)n(-c2cc(C)c3ccccc3n2)n1	23	8	7	6
